Where “and” joins values, the source holds several entries; their conditions need not be identical. Identical values can stand only once. Calls of active or inactive are those of the source. Unless noted, no rule for the calls is given here.
What was measured:
[1] = compounds altering circadian rhythm period length – cell-based, LOPAC library, luminescence reporter (AID 2774); conditions: circadian reporter cells, at 7 µM, actives lie on both sides;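 also: values are relative to mean of DMSO wells on each plate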
[2] = tested on: Hepatitis C virus NS3 helicase; test: blockers of NS3h binding to ssDNA – biochemical, fluorescence polarization, LOPAC1280 library, primary screen (AID 687035; in the data active = inhibition above about 37%); conditions: Purified HCV NS3 helicase, Cy5-dT15 ssDNA binding fluorescence polarization; stronger effect = higher value; concentration not given here
[3] = compounds altering Cy5-DNA-NS3h complex signal – biochemical, LOPAC1280, artefact control for HCV NS3 helicase inhibitor project (AID 687037); conditions: Cy5-DNA-NS3h complex fluorescence interference counterscreen
[4] = tested on: Aerobactin synthetase IucA (Klebsiella pneumoniae); test: inhibition of K. pneumoniae IucA enzyme – biochemical, Tocris library, absorbance (AID 1345561); conditions: purified IucA enzyme assay, absorbance (OD) read-out; stronger effect = lower value;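 tested at 8 µM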;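 also: 100% = enzyme without compound and 0% = no enzyme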
[5] = viability loss with induced miR-34 in A549 – imaging, A549 dox-inducible miR-34, nuclei and caspase counts, primary screen (AID 1347080;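 active = compounds whose cell count with miR-34 switched on is under 0.7 times the count with it off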); conditions: A549 miR-34 inducible, Hoechst nuclei count, 48 h
[6] = blockers of cellular phospholipid synthesis – cell-based, LOPAC library, screen 4, primary screen (AID 1347384); conditions: animal cells, phospholipid biosynthesis inhibition screen; at 10 µM
[7] = galactose survival enhancers in mitochondrial complex I cybrids – cell-based, galactose medium, ATP luminescence, primary screen (AID 1645843;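 active = z-score of at least 1.8 in each of two replicates, scored against plate mean and spread of sample wells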;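 also: positive z means more ATP and so rescue of galactose-driven cybrid death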); conditions: complex I mutant cybrid cells, 72 h, stronger effect = higher value
[8] = stronger effect = lower value, cell number ratio, induced over uninduced
[9] = measured here: relative caspase fold change +Dox/-Dox
[10] = measured here: total cells with miR-34 induction, stronger effect = lower value
[11] = measured here: total cells without miR-34 induction

SMILES	period change [1]	inhibition [2]	fluorescence ratio (interference) [3]	remaining activity [4]	fold change [5, 8]	fold change [5, 9]	cell count [5, 10]	cell count [5, 11]	outcome [6]	z-score [7]
CCN(CC)CCOC(=O)c1cc(Cl)c(N)cc1OC	-0.055 h (inactive)	-6% (inactive)	1 (inactive)	95% (inactive)	0.965 (inactive) and 0.955 (inactive)	1.47 and 1.03	10500 and 9010	10800 and 9430	inactive	0.75 (inactive) and 0.1 (inactive)
c1ccc2nc(C3=NCCN3)ccc2c1	0.1 h (inactive)	0% (inactive)	1 (inactive)	101% (inactive)	1.03 (inactive) and 0.931 (inactive)	1.73 and 0.739	9970 and 8800	9720 and 9460	inactive	0.695 (inactive) and 0.09 (inactive)
CC(/C=C/c1cccc(Oc2ccc(F)cc2)c1)N(O)C(N)=O (stereo not given)	-0.095 h (inactive)	0% (inactive)	1 (inactive)	129% (inactive)	1.07 (inactive) and 0.882 (inactive) and 0.954 (inactive)	1.69 and 1.06 and 0.78	8210 and 4190 and 6640	7700 and 4750 and 6960	inactive	-1.33 (inactive) and -0.775 (inactive)
O=c1onc2cnc3ccccc3n12	0.13 h (inactive)	0% (inactive)	1 (inactive)	108% (inactive)	1.09 (inactive) and 0.945 (inactive) and 0.946 (inactive)	1.29 and 1.08 and 0.805	8010 and 5220 and 7630	7350 and 5530 and 8060	inactive	0.125 (inactive) and 0.635 (inactive)
CCCc1c(-c2ccc(O)cc2)nn(-c2ccc(O)cc2)c1-c1ccc(O)cc1	0.165 h (inactive)	-1% (inactive)	1 (inactive)	109% (inactive)	1.09 (inactive) and 0.887 (inactive) and 1.03 (inactive)	1.1 and 0.322 and 0.755	8030 and 5050 and 7250	7380 and 5690 and 7020	inactive	1.27 (inactive) and 1.6 (inactive)
O=C(O)c1cc(=O)c2c(Cl)cc(Cl)cc2[nH]1	-0.065 h (inactive)	-1% (inactive)	1 (inactive)	90.4% (inactive)	0.981 (inactive) and 0.957 (inactive)	0.527 and 0.88	10000 and 8540	10200 and 8930	inactive	0.135 (inactive) and -0.315 (inactive)
NC(N)=NC(N)=Nc1cccc(Cl)c1	0.15 h (inactive)	-4% (inactive)	1 (inactive)	77.4% (inactive)	0.947 (inactive) and 0.85 (inactive)	1.12 and 1.01	10300 and 7530	10900 and 8860	inactive	-0.165 (inactive) and -0.935 (inactive)
S=C(S)N1CCCC1	0.08 h (inactive)	-2% (inactive)	1 (inactive)	87.7% (inactive)	0.892 (inactive) and 0.97 (inactive)	1.02 and 0.891	6850 and 8740	7680 and 9010	inactive	-1.38 (inactive) and -1.23 (inactive)
CC[C@H](NC(=O)c1c(C)c(-c2ccccc2)nc2ccccc12)c1ccccc1	0.09 h (inactive)	1% (inactive)	1 (inactive)	110% (inactive)	1.28 (inactive) and 0.912 (inactive)	1.6 and 0.801	6890 and 7500	5390 and 8230	inactive	1.77 (inactive) and 1.96 (inactive)
Cc1nc2c(OCc3ccccc3)cccn2c1CC#N	-0.02 h (inactive)	1% (inactive)	1 (inactive)	113% (inactive)	1.04 (inactive) and 0.99 (inactive)	1.18 and 1.15	9420 and 8410	9080 and 8490	inactive	1.07 (inactive) and 2.13 (inactive)
C[C@H](NC(=O)/C(C#N)=C/c1ccc(O)c(O)c1)c1ccccc1	0.035 h (inactive)	-1% (inactive)	1 (inactive)	111% (inactive)	0.957 (inactive) and 0.876 (inactive)	2.11 and 1.78	6810 and 7420	7120 and 8470	inactive	-1 (inactive) and -0.545 (inactive)
NCC(O)(CS(=O)(=O)O)c1ccc(Cl)cc1 (stereo not given)	0.035 h (inactive)	-2% (inactive)	1 (inactive)	105% (inactive)	0.977 (inactive)	2.17 and 0.803	9480 and 8580	9700 and 8780	inactive	0.265 (inactive) and -0.115 (inactive)
COc1ccc(NC(=O)c2ccc(-c3ccc(-c4noc(C)n4)cc3C)cc2)cc1N1CCN(C)CC1	0.065 h (inactive)	-3% (inactive)	0.9 (inactive)	119% (inactive)	0.954 (inactive) and 1.08 (inactive)	0.805 and 0.587	510 and 1390	535 and 1290	inactive	-1.29 (inactive) and -0.715 (inactive)
C[C@@H](CN1CCC(Cc2ccccc2)CC1)[C@@H](O)c1ccc(O)cc1	0.12 h (inactive)	-3% (inactive)	1 (inactive)	113% (inactive)	0.971 (inactive) and 0.906 (inactive)	0.907 and 0.699	9590 and 8970	9880 and 9910	inactive	-1.21 (inactive) and -0.605 (inactive)
